Data on 40 molecules can be found in PubChem BioAssay (NCATS).

The structures appear in SMILES notation. Records with an inconclusive call do not appear. Entries that show only a call come without a potency. The source made the active and inactive calls. Calls follow the shape of the dose curve; as a rule, active = well fitted inhibition curve with a large enough effect; inconclusive = small, poorly fitted or top-dose-only effect; inactive = flat fitted curve, though single readings scatter.

Chain of Calcium and integrin-binding protein 1 (Homo sapiens) (Q99828 whole entry, looked up): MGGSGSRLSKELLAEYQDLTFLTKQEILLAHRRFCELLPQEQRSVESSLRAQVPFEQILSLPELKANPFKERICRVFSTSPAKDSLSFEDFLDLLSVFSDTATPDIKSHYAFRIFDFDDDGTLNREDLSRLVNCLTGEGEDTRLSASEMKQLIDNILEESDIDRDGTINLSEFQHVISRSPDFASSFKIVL

The target of this assay is Calcium and integrin-binding protein 1 (Homo sapiens) (UniProt Q99828). The assay is described as follows: Primary qHTS for Identification of Calcium Integrin Binding Protein 1 (CIB1) Competitor (AID 1508620).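 Also: GST tagged CIB1 binding a fluorescein labelled alphaIIb integrin peptide tracer; top concentration of the series differs between compounds.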 As to conditions: CIB1-GST / FITC-alphaIIb peptide fluorescence polarization; series mostly up to 114 µM. Put shortly:
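CIB1-GST (1 uM final) and compound incubated 15 min at room temperature before adding FITC-alphaIIb peptide tracer (100 nM final). Competition for binding read by fluorescence polarization (ex 480, em 540) after another 15 min at room temperature.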
For orientation: Quantitative high-throughput screening tests each substance at several concentrations.
As to `Oc1cccc2cc(NCc3ccccc3F)cnc12`, the Potency result is “inactive”.

Regarding `O=C(Cc1ccc(Cl)c(Cl)c1)Nc1ccc([S+](=O)([O-])Nc2ccccn2)cc1`, the Potency entry was “inactive”.

As to `FC(F)(F)c1cccc(N2CCN(C(=S)Nc3cccnc3)CC2)c1`, the Potency result was “inactive”. Turning to `Cc1cc(C)nc(NC(=S)N2CCN(c3nsc4ccccc34)CC2)c1`, the Potency entry is “inactive”.

Consider `COc1cnccc1-c1nc(Nc2ccc(F)c(F)c2)c2ccccc2n1`, for which the Potency entry was “inactive”. As for `Cc1cc(C)nc(NC(=S)N2CCN(c3nc(C)cnc3C)CC2)c1`, the Potency entry is “inactive”.

Take `CCCCN1C(=O)c2ccccc2NC1c1ccc(OC)c(COc2c(C)cc(NC(C)=O)cc2C)c1` (stereo not given): the Potency result was “inactive”.

For the molecule `Cc1cc(C)nc(NC(=S)N2CCN(c3cccc4ccccc34)CC2)c1`, the Potency result was “inactive”.

For the molecule `COc1ccc(CSc2nc3ncc(Br)cc3[nH]2)cc1F`, the Potency entry was “inactive”. Turning to `Cc1cc(C)nc(NC(=S)N2CCN(c3cccc(OC(F)F)c3)CC2)c1`, the Potency result is “inactive”.

Turning to `Oc1ccc(CCc2ccccc2)c2cccnc12`, the Potency entry is “inactive”. For `CCc1c(C)nc2cc(-c3ccc(OC)c(OC)c3)nn2c1N1CCCC1`, the Potency entry was “inactive”. For `Cc1ccc(NS(=O)(=O)c2ccc3c(c2)CCN(C(=O)C(F)(F)F)C3)cc1C` the value was “inactive”. For `N#Cc1c(-c2cccc(Br)c2)no[n+]1[O-]` the value was “inactive”.

Regarding `N=c1c2c(ccn1CCCc1ccccc1)Oc1ccc3ccccc3c1C2c1ccccc1` (stereo not given), the Potency entry is “inactive”. With `Brc1ccc(-c2csc(N3CCC(c4nn[nH]n4)CC3)n2)cc1`, the Potency result was “inactive”. The result for `CC(C)c1cc(C(C)C)c(S(=O)(=O)Nc2cccc3cccnc23)c(C(C)C)c1` reads “inactive”; that for `O=C(NCCc1nc2ccccc2n1CCOc1ccccc1F)C1CCCCC1`, “inactive”; that for `O=S(=O)(Nc1nccs1)c1ccc(NCc2ccccc2)cc1`, “inactive”. Consider `O=C(CN1C(=O)N/C(=C\c2cccn2-c2cccc(C(=O)O)c2)C1=O)Nc1ccc(Cl)cc1`, for which the Potency result was “inactive”.

For `O=C(NC1CCCc2c1cnn2-c1ccc(F)cc1F)c1ccc(C(=O)c2ccccc2)cc1` (stereo not given), the Potency entry is “inactive”. Turning to `Cc1cc(C)n2ncc(C(=O)Nc3cc(Cl)cc(Cl)c3)c2n1`, the Potency result is “inactive”. In the case of `CS(=O)(=O)c1ccc(C(=O)OCC(=O)N2CCN(Cc3ccccc3)CC2)cc1[N+](=O)[O-]`, the Potency entry was “inactive”. `O=c1c2ccccc2nc2sc(Nc3cccc(-c4ccncc4)c3)nn12`: the Potency result was “inactive”. With `N#Cc1nc(NC2CCCC2)c2ncn(-c3cc(F)cc(F)c3)c2n1`, the Potency entry was “inactive”.

Take `Cc1cc(N[S+](=O)([O-])c2ccc3c(c2)CCC(=O)N3C)ccc1F`: the Potency entry was “inactive”.

For the molecule `COC(=O)c1ccc(N2CCN(S(=O)(=O)c3ccc4c(c3)CC(=O)N4)CC2)cc1`, the Potency result was “inactive”. As for `CC(=O)Nc1sc2c(c1-c1ccc3nonc3c1)CCNC2`, the Potency entry was “inactive”. The result for `COc1ccc(C2Nc3ccccc3C(=O)N2CCO)cc1COc1c(C)cc(NC(C)=O)cc1C` (stereo not given) reads “inactive”. On to `CCC(O)(c1nnc(NCc2ccc3c(-c4ccc(F)cc4)cc(=O)oc3c2)o1)C(F)(F)F` (stereo not given), for which the Potency entry was “inactive”. For `CCOC(=O)CC(=O)Nc1ncnc2c1C(c1ccccc1)c1c(ccc3ccccc13)O2` (stereo not given), the Potency result is “inactive”.

On to `CC(=O)Nc1ccc(S(=O)(=O)N2CCN(S(=O)(=O)c3ccc4c(c3)OCCO4)CC2)cc1`, for which the Potency result is “inactive”.

On to `Cc1cc2c(s1)c1cnn(Cc3c(F)ccc(C)c3Cl)c(=O)c1n2C`, for which the Potency entry was “inactive”. Turning to `O=C(Nc1ccc2c(c1)CCC2)Nc1nnc(-c2ccncc2)s1`, the Potency entry was “inactive”.

With `CCCCN(C)C(=O)Cn1nc(-c2ccccc2C)ccc1=O`, the Potency entry was “inactive”. For `N#Cc1ccc(-c2ccc(-c3nc4ccccc4c(=O)[nH]3)o2)cc1` the value was “inactive”; for `Oc1ccc(CNc2cccnc2)c2cccnc12`, “inactive”; for `COc1ccc(NC(=O)c2cccnc2)cc1S(=O)(=O)Nc1ccc(Br)cc1`, “inactive”.

Take `Cc1ccc(NS(=O)(=O)c2cc3c(cc2N2CCC2)NC(=O)CC3)cc1C`: the Potency entry was “inactive”. In the case of `COc1cccc(-n2cnc3cc(C(=O)N4CCCCC4)ccc32)c1`, the Potency entry is “inactive”.
